# The supplement of paper PMC11732987, “Enantioselective OTUD7B fragment discovery through chemoproteomics screening and high-throughput optimisation” (Communications Chemistry, 2025)
# Unmarked numbers belong to inactive results.
# What was measured:
# Test in all cases: log2 ratio of Biotin-Ahx-Ub-VS probe labelling (fragment/DMSO); higher = less target engagement (more negative = stronger competition), active = hit call of the paper (q ≤ 0.05, log2 ratio ≤ -1)
# Conditions in all cases: compound concentration: 200 uM; treatment time: 3 h
# ALG13 = target: T1, ALG13 (UniProt Q9NP73)
# T1 sequence (whole entry): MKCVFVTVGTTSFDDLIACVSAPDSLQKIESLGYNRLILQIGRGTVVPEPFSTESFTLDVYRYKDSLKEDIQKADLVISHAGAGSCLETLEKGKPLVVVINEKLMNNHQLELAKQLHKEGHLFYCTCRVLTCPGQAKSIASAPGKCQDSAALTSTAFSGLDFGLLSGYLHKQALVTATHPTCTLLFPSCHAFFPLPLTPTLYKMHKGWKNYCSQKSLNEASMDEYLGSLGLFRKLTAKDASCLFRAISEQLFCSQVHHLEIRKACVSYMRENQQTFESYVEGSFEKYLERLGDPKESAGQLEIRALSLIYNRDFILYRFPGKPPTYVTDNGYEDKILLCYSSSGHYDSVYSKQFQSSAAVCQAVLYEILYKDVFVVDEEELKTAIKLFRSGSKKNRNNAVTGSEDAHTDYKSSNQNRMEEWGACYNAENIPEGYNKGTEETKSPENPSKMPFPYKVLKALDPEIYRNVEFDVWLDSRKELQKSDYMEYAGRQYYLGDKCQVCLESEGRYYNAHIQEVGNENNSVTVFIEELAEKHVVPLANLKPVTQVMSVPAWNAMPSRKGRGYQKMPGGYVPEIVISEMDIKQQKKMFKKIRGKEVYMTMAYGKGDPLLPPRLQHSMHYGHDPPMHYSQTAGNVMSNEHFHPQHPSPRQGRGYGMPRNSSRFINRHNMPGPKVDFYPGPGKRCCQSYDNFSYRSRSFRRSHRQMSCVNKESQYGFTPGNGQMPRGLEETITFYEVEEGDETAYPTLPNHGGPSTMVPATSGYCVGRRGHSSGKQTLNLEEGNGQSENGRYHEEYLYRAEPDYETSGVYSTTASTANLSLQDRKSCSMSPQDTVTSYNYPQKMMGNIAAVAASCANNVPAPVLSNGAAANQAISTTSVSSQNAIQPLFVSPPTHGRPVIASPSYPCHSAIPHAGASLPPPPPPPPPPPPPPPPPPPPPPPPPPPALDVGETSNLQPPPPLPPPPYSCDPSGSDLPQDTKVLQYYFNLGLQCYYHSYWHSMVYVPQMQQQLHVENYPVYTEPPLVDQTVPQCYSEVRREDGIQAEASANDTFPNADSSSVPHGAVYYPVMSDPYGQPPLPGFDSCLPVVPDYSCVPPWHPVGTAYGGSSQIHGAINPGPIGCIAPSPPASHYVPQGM
# In short: (§1)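 HEK293T lysate (495 µg per sample, in Tris/CHAPS/IGEPAL buffer with protease inhibitors) was exposed in triplicate for 3 h to fragment at 200 µM or to vehicle, then to Biotin-Ahx-Ub-VS at 0.5 µM final for 1 h. Labelled DUBs were enriched on NeutrAvidin, digested with LysC and trypsin, and analysed by diaPASEF LC-MS/MS. Spectronaut label-free quantities were normalised to the global median, and values are average log2 ratios of fragment over vehicle from an unpaired t-test. Only proteins with ≥2 unique peptides were used.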
# ATXN3 = ATXN3 (UniProt P54252)
# In short: as §1
# BAP1 = target: T2, BAP1 (UniProt Q92560)
# T2 sequence (whole entry): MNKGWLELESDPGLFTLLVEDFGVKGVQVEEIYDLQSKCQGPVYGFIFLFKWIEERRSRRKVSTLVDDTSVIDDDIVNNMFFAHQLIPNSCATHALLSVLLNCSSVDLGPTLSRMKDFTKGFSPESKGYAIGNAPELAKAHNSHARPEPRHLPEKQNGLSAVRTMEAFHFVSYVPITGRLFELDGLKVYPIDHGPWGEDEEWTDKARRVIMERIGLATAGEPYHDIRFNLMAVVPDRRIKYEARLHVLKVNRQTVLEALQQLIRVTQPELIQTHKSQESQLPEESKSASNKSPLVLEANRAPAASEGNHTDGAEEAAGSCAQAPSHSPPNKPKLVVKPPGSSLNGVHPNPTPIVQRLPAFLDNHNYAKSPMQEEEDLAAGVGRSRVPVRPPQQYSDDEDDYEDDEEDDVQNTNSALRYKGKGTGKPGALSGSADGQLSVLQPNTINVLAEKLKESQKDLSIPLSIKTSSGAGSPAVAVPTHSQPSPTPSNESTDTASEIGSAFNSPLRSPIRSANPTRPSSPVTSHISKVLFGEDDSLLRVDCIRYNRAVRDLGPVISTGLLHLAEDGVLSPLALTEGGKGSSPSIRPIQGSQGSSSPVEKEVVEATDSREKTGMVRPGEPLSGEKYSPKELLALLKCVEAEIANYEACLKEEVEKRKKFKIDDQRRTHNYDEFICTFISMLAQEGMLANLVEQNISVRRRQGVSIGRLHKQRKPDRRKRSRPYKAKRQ
# In short: as §1
# EIF3F = EIF3F (UniProt O00303)
# In short: as §1
# EIF3H = EIF3H (UniProt O15372)
# In short: as §1
# FAM105A = target: T3, FAM105A (UniProt Q9NUU6)
# T3 sequence (whole entry): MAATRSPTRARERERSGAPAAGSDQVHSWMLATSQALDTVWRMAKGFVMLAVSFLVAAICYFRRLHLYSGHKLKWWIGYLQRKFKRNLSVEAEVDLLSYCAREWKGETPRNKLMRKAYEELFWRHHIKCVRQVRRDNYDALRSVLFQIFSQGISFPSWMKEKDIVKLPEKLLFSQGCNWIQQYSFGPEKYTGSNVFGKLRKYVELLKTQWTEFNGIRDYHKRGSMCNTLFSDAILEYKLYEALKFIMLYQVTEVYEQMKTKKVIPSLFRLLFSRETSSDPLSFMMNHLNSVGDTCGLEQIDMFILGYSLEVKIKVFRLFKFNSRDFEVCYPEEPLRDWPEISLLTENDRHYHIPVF
# In short: as §1
# OTUB1 = OTUB1 (UniProt Q96FW1)
# In short: as §1
# OTUD4 = target: T4, OTUD4 (UniProt Q01804)
# T4 sequence (whole entry): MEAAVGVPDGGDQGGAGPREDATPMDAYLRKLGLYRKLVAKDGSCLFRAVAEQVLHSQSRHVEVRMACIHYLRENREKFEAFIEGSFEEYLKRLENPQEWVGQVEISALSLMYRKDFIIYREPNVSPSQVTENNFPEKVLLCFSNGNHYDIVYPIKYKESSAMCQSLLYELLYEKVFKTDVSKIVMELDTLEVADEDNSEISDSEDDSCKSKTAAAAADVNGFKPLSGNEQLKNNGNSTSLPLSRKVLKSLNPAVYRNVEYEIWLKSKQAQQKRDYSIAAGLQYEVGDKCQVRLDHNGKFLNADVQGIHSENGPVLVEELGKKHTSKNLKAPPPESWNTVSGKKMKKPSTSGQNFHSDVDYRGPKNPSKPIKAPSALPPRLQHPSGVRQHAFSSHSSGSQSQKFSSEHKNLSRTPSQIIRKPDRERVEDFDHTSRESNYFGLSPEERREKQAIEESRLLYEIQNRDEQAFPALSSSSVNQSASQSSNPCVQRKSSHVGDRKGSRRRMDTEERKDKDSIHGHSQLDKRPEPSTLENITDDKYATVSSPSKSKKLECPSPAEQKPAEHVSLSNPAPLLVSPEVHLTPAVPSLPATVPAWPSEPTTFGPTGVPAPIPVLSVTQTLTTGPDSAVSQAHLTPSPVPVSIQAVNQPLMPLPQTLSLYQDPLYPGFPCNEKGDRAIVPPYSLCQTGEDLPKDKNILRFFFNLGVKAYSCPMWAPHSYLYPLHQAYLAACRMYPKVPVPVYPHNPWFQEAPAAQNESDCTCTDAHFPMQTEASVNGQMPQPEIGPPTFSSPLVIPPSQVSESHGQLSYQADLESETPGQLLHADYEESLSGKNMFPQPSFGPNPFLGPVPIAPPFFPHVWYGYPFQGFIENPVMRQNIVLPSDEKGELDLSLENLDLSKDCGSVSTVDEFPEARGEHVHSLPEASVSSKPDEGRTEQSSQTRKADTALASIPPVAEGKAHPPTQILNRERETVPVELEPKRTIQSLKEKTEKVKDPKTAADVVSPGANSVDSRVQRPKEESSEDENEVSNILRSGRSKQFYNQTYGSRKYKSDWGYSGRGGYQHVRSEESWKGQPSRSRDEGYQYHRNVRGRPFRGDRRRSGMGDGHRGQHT
# In short: as §1
# OTUD5 = target: T5, OTUD5 (UniProt Q96G74)
# T5 sequence (whole entry): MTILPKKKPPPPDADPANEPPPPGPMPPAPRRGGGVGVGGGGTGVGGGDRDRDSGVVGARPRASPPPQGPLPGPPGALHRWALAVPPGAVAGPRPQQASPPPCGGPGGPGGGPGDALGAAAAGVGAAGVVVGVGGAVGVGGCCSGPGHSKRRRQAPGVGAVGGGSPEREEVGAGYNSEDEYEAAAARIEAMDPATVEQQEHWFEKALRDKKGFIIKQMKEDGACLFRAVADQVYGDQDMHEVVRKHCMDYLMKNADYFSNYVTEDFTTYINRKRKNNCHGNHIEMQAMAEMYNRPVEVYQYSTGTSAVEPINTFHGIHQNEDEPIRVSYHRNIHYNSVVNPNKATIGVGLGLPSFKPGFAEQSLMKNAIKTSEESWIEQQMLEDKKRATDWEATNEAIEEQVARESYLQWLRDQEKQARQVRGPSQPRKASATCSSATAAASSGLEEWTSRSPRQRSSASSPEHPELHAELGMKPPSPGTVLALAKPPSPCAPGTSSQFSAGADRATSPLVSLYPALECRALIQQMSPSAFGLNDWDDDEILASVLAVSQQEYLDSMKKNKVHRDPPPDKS
# In short: as §1
# EIF3F, sequence (O00303 whole entry): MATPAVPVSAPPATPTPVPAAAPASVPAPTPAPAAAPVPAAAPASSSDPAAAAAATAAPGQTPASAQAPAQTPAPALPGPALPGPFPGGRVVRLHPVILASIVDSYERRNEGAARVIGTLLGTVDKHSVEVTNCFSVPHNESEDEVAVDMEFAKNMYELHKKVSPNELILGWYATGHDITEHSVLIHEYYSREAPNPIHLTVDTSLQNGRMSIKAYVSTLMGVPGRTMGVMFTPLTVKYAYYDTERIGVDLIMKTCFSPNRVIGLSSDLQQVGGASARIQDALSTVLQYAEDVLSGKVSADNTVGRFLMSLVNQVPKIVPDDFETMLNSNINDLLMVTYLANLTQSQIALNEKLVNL
# ATXN3, sequence (P54252 whole entry): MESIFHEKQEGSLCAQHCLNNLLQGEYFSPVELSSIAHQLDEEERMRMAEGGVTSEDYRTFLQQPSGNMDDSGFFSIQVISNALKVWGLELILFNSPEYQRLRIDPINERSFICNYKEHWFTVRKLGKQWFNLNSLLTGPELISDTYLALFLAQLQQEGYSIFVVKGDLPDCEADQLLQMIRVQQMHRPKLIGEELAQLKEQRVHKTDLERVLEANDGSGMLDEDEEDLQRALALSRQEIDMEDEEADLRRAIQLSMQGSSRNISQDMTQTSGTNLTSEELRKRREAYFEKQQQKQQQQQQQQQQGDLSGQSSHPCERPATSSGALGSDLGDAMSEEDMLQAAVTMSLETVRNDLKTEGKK
# EIF3H, sequence (O15372 whole entry): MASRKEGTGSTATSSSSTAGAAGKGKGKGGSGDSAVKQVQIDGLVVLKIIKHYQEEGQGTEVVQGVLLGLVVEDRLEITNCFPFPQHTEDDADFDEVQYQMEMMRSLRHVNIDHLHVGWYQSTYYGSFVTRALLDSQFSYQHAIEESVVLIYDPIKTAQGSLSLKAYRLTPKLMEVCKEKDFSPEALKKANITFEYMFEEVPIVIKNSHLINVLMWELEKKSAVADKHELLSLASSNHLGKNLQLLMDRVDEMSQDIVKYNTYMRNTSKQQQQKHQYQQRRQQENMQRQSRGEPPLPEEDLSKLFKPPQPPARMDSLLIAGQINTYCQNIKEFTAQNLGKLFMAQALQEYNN
# OTUB1, sequence (Q96FW1 whole entry): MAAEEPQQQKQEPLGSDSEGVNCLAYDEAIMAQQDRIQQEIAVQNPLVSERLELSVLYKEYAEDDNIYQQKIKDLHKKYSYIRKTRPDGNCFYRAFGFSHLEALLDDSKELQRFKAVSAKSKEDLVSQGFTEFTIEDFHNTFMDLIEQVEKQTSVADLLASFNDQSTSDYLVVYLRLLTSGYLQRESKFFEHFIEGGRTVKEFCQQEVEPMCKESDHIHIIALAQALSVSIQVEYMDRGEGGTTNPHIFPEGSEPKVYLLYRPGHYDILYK
structure (smiles),measurement,setting,value
O=C(CCl)Nc1ccc2c(c1)OC(F)(F)O2,log2 ratio of Biotin-Ahx-Ub-VS probe labelling,ALG13,0.0874
same,log2 ratio of Biotin-Ahx-Ub-VS probe labelling,ATXN3,-0.411
same,log2 ratio of Biotin-Ahx-Ub-VS probe labelling,BAP1,-1.92 (active)
same,log2 ratio of Biotin-Ahx-Ub-VS probe labelling,EIF3F,-0.0462
same,log2 ratio of Biotin-Ahx-Ub-VS probe labelling,EIF3H,0.0852
same,log2 ratio of Biotin-Ahx-Ub-VS probe labelling,FAM105A,-0.278
same,log2 ratio of Biotin-Ahx-Ub-VS probe labelling,OTUB1,0.13
same,log2 ratio of Biotin-Ahx-Ub-VS probe labelling,OTUD4,-0.422
same,log2 ratio of Biotin-Ahx-Ub-VS probe labelling,OTUD5,-0.515
